High-throughput results as filed in PubChem.
BaF3 parental: parental Ba/F3 viability inhibition as JAK2V617F counter-screen; CellTiter-Glo ATP luminescence; inhibition, % at 5.6 µM; 1.1% of 220,000 active; AID 1486;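 active means inhibition above a per-campaign cutoff, the mean inhibition of all tested compounds plus 3 SD, cut at about 27% in these data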;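 further: 0% = DMSO wells and 100% = JAK Inhibitor I control wells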
aSyn 5UTR inh: MLPCN primary screen, SNCA 5' untranslated region. alpha-synuclein 5'UTR reporter, inhibitor activity. inhibition, % (tested at 7.5 µM). 0.82% of 300,000 active. AID 1813; in the data active means inhibition above about 60%; inconclusive means no clear call, values can overlap the other calls;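 further: H4 neuroglioblastoma cells stably carrying SNCA 5'UTR luciferase fusion; 0% = DMSO wells and 100% = positive control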
KLF5 inhibitor: kruppel-like factor 5 inhibition | AID 1700 | 0.23% of 290,000 active | inhibition, % at 5 µM | DLD-1 KLF5 promoter-luciferase reporter, luminescence;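 active means inhibition above a per-plate limit of that plate's mean compound inhibition plus 3 SD, cut at about 60% in these data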;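 further: 0% = DMSO wells and 100% = LY294002 at 200 µM; higher means less KLF5 promoter-driven luciferase light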
APP transl inh: APP translation inhibition; SH-SY5Y APP 5'UTR-luciferase reporter, luminescence; inhibition, % at 2 µM; 0.82% of 190,000 active; AID 1285;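 active means inhibition above a set limit, derived from the sample mean plus 3 SD, cut at about 45% in these data; inconclusive means one replicate passes the limit while the other fails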
IEC-6 cytotox: counter-screen for KLF5 inhibitors: cytotoxicity in IEC-6 cells; IEC-6 cytotoxicity, luminescence viability; inhibition, % at 5 µM; AID 1825; 0.78% of 290,000 active; in the data active means inhibition above about 22%;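 further: 0% = plate median of test compound wells and 100% = cytotoxic reference compound wells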
Ba/F3 V617F tox: reduce viability of Ba/F3 cells dependent on JAK2V617F | inhibition, % at 5.6 µM | 1.1% of 220,000 active | Ba/F3 EpoR-JAK2V617F viability, ATP luminescence | AID 1446;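 active means inhibition above the campaign mean plus 3 SD over all tested compounds, cut at about 24% in these data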;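 further: cytokine-independent growth of Ba/F3 cells driven by EpoR plus mutant JAK2; 0% = DMSO-treated cells and 100% = JAK inhibitor I control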
* hit, by the source's call; ? = inconclusive; / = not tested or not shown; ! = a repeat was not active. An excerpt weighted towards active compounds, which were near 2.1% of everything screened.

SMILES	BaF3 parental	aSyn 5UTR inh	KLF5 inhibitor	APP transl inh	IEC-6 cytotox	Ba/F3 V617F tox
COc1ccc(NC(=O)COC(=O)C2CCC2)cc1Cl	/	3	-25	/	-5	/
Nc1cc(=O)[nH]c(SCCSc2cc(Cl)ccc2Cl)n1	/	50	-12	/	-2	/
Cc1nn(C)c(C)c1CN(C)C(=O)CCCC(=O)O	93*	-3	7	-19	5	-2
Cc1ccc(OCCNC(=O)c2ccc(NC(=O)CC3SC(N4CCCC4)=NC3=O)cc2)cc1 (configuration not stated)	/	-6	/	/	/	/
CC(C)CCNC(=O)NC(=O)COc1ncnc2sccc12	96*	22	-4	5	-6	-5
Cc1cccc(Nc2nc(N3CCCCC3)nc(N3CCCCC3)n2)c1	0	28	-7	8	0	3
Cn1c(SCn2nnc3ccccc3c2=O)nc2ccccc2c1=O	-2	-11	-14	2	-5	-4
CC1CCN(S(=O)(=O)c2cccc(C(=O)Nc3ccccc3)c2)CC1	-3	-11	-25	-13	-6	-5
CC(=O)N1CCc2c(sc(NC(=O)c3ccc(S(=O)(=O)N(C)C)cc3)c2C#N)C1	4	5	-25	4	-5	-2
CCCc1n[nH]c2c1/C(=N/O)CC(c1ccccc1)C2 (configuration not stated)	8	69*	8	-28	8	-2
CC(C)(C)C(=O)N1CCc2cc(-c3csc(N)n3)ccc21	-1	66*	-12	-121	-2	-1
C#CC[N+]1(CC#Cc2cccc(C)c2)CCCCC1	67*	-21	13	7	1	76*
CN(C)CCCN(C(=O)c1cc(-c2cccs2)nc2ccccc12)c1nc2ccc(F)cc2s1	/	99*	-35	/	-1	/
O=C(CNC(=O)N1CC(=O)Nc2ccccc21)NCc1ccccc1Cl	/	13	2	/	-2	/
Cn1c(=O)c2[nH]c(COc3ccc(C(C)(C)C)cc3)nc2n(C)c1=O	48*	-7	-4	/	8	26*
N#CC1=C(SCC(=O)c2ccccc2)NC2=C(C(=O)CCC2)C1c1ccco1 (configuration not stated)	36*	-305	-76	68*	12	47*
COc1ccc(C(=O)Nn2c(SCC(=O)NCC3CCCO3)nc3ccccc3c2=O)cc1 (configuration not stated)	8	87*	-47	-57	3	7
COc1ccc(/C=N\n2nnc3ccccc32)cc1	1	73*	-111	-191	-5	0
Cc1ccc(CCC(=O)Nc2ncc(Cc3cccc(Cl)c3Cl)s2)o1	0	27	5	96*	-2	0
COc1cc(/C=C/c2nc3ccccc3c(=O)[nH]2)ccc1OC(F)F	/	-195	-127	/	-1	/
CC(=O)Nc1ccc(S(=O)(=O)NCc2ccncc2)cc1	37*	-8	-3	-7	-4	32*
O=S(=O)(Cc1ccccc1)N1CCNCC1	/	-6	-3	/	4	/
CC1CCC(C(C)C)C(OC(=O)C[n+]2cc(-c3ccc(Cl)cc3)n3c2CCC3)C1 (configuration not stated)	-2	-2	-119	/	6	0
Cc1ccc(-c2cc3c(N=O)c4ccccc4c-3n[nH]2)cc1	6	92*	-17	-6	11	7
Cc1cccc(Cc2nnc(CCC(=O)N(CC3CC3)CC3CCCO3)o2)c1 (configuration not stated)	4	-112	-73	-50	0	-1
SMILES	BaF3 parental	aSyn 5UTR inh	KLF5 inhibitor	APP transl inh	IEC-6 cytotox	Ba/F3 V617F tox
CC(C)(C)c1ccc(C(O)CCCN2CCC(C(O)(c3ccccc3)c3ccccc3)CC2)cc1 (configuration not stated)	13	111*	-3	26	3	11
Cc1ccc(NC(=O)c2cc(N3C(=O)C=CC3=O)ccc2Cl)cc1C	5	-17	-47	45*	-4	-1
O=C(Nc1ccc(N2CCCC2)c(Cl)c1)c1ccco1	4	-113	-149	-211	-3	4
Cc1cccc(-n2ncc3c2CCCC3NC(=O)c2ccc[n+]([O-])c2)c1C (configuration not stated)	/	-7	-29	/	-6	/
COc1ccc2nc3cc(Cl)ccc3c(Nc3cc(CN4CCCC4)c(O)c(CN4CCCC4)c3)c2n1	/	104*	20	/	14	/
O=C(Cc1ccc([N+](=O)[O-])cc1)N/N=C/c1ccc([N+](=O)[O-])o1	3	89*	-26	2	-13	-2
CCCCCCc1ccc(OC(=O)c2ccncc2)cc1	/	-23	-12	/	0	/
O=C(Cc1cccc2ccccc12)N/N=C/c1ccc(Sc2cccc3cccnc23)o1	1	2	-2	54*	0	-4
CC1=CC(=O)C(C(C)C)=C/C1=N/OS(=O)(=O)c1ccccc1	104*	-23	-15	/	-1	99*
O=C(NCC1CCCO1)C(c1ccncc1)N(Cc1cccs1)C(=O)Cn1nnc(-c2ccc(F)cc2)n1 (configuration not stated)	-1	19	-10	48*	-3	-4
O=C(CNc1ccccc1)N/N=C/c1c(O)ccc2ccccc12	/	69*	12	/	5	/
CCN(CC)c1ccc(/C=N/Nc2nc3ccccc3[nH]2)c(O)c1	4	84*	-5	-9	2	3
Cc1cccc(OC(=O)Cn2c(C(F)(F)F)nc3ccccc32)c1	4	20	-17	-11	-3	2
Cc1ccc(/C=N/NC(=O)c2cc(-c3cccnc3)nc3ccccc23)cc1	3	81*	-6	68*	5	3
CCOc1ccc(S(=O)(=O)Nc2nc3ccccc3nc2Nc2ccc(N3CCOCC3)cc2)cc1	6	9	-31	-22	3	1
CSC1=NC(C(Cl)(Cl)Cl)N=C(c2ccc(C)cc2)N1 (configuration not stated)	64*	118*	53	71*	58*	83*
Oc1cccc(/C=N/NC(=S)NCCN2CCOCC2)c1O	0	-7	-26	3	-3	0
FC(F)(F)c1ccccc1/C=N/n1c(COc2ccccc2)n[nH]c1=S	/	18	-1	/	5	/
CC1(C)CC(=O)C(C(C2=C(O)CC(C)(C)CC2=O)c2ccc([N+](=O)[O-])cc2)C(=O)C1 (configuration not stated)	3	-1	-7	6	-8	-1
Cc1ccc(Cl)cc1N1CCN(C(=O)Cc2ccc(-n3c(=O)[nH]c4ccsc4c3=O)cc2)CC1	6	41	-6	-26	4	-1
C/C(=N\NC(=O)c1ccccn1)c1ccc(Cl)cc1	2	-45	-126	/	3	-3
COc1c(Cl)cnn(-c2ccccc2)c1=O	2	4	-24	10	-2	-1
O=C(O)CC1S/C(=N/N=C/C=C/c2ccccc2)NC1=O (configuration not stated)	97*!	-7	-32	3	10	3
Cc1c(Cl)c([N+](=O)[O-])nn1Cc1ccc(C(=O)Nc2ccc(Cl)cn2)o1	8	-7	-24	8	10	3
COC(=O)c1cc(S(=O)(=O)N2CCN(Cc3ccccc3)CC2)c[nH]1	/	13	4	/	0	/
